Screening results from PubChem BioAssay.
An excerpt weighted towards active compounds, which were near 1.8% of everything screened.
GSTO1 inh: GSTO1 inhibition, counter-screen for RBBP9 inhibitors; P78417; 300,000 tested, 1.1% active; recombinant GSTO1, activity-based probe fluorescence polarization; AID 1974; inhibition, % at 5.96 µM;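 active = inhibition above the campaign mean inhibition plus 3 SD, cut at about 35% in these data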
Target sequence (P78417 whole entry, looked up): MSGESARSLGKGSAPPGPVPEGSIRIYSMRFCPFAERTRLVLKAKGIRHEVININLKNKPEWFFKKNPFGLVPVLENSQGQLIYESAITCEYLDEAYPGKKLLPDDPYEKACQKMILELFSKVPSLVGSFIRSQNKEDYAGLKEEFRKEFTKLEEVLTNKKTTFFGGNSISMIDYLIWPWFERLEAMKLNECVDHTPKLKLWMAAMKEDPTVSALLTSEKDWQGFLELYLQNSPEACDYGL
Fam108B counter: Fam108B inhibition, counter-screen for RBBP9 inhibitors | recombinant Fam108B, FP-Rh probe fluorescence polarization | AID 1947 | 300,000 tested, 0.33% active | inhibition, % at 9.51 µM;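 active = inhibition above the screen mean inhibition plus 3 SD, computed separately per campaign, cut at about 18% in these data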;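 also: inhibitors lower polarization as less probe binds the enzyme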
LYPLA2 counter: blocks human lysophospholipase 2, a PME1 counter-screen; O95372; recombinant LYPLA2, FP-Rh probe fluorescence polarization; inhibition, % at 5.9 µM; 320,000 tested, 0.38% active; AID 2177;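 active = inhibition above the screen-wide mean plus 3 SD, limit set per campaign, cut at about 26% in these data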
Target sequence (O95372 whole entry, looked up): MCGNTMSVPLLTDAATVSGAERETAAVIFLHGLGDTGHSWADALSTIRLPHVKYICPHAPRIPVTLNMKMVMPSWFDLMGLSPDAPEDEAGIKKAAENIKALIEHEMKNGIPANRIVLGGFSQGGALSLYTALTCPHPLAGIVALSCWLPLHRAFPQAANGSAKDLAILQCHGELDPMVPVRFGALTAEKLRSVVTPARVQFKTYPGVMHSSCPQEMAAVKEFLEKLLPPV
LYPLA1 counter: blocks human lysophospholipase 1, a PME1 counter-screen | recombinant LYPLA1, FP-Rh probe fluorescence polarization | inhibition, % at 5.9 µM | AID 2174 | 320,000 tested, 0.16% active;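 active = inhibition above the mean of all tested compounds plus 3 SD, set per campaign, cut at about 14% in these data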;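 also: inhibitors block serine hydrolase probe labeling of LYPLA1 so polarization falls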
PME-1 primary: blocks human protein phosphatase methylesterase 1 | Q9Y570 | recombinant PME-1, FP-Rh probe fluorescence polarization | inhibition, % at 5.9 µM | 320,000 tested, 0.53% active;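 active = inhibition above the campaign mean of all compounds plus 3 SD, cut at about 26% in these data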;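 also: competitive labeling of PME-1 active site by serine hydrolase directed probe; inhibitors block probe labeling so polarization falls and inhibition rises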
PAD4 FP inh: PAD4 (human) enzyme inhibition | Q9UM07 | recombinant PAD4, RCA probe fluorescence polarization | inhibition, % at 6.36 µM | 330,000 tested, 0.41% active | AID 485272;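 active = percent inhibition above a cutoff equal to the mean of all tested compounds plus 3 SD, cut at about 15% in these data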
LYPLA2 conf: counter-screen for PME1 inhibitors: confirmation of human LYPLA2 inhibitors | shares compounds with LYPLA2 counter | recombinant LYPLA2, FP-Rh probe fluorescence polarization | inhibition, % at 5.9 µM | 1,100 tested, 72% active;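 active = mean inhibition across replicates above the hit cutoff set in the primary screen, cut at about 26% in these data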;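 also: blocked labeling of the enzyme by serine hydrolase FP-Rh probe lowers polarization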
Each line names hits and unclear results; the compound was inactive in the other large screens (follow-up assays come after a bar, where shown).

Cc1ccc(C(C(=O)NCCc2ccccc2)N(C(=O)c2csnn2)C2CC2)cc1 (centres undefined)	none
COc1cc(/C=C(/C#N)c2ccccc2)ccc1Oc1ccc([N+](=O)[O-])cn1	LYPLA2 counter 31 | LYPLA2 conf 31
CC(OC(=O)C1CC1)C(=O)Nc1ncc(Cl)cc1Cl (centres undefined)	none (no result: GSTO1 inh, Fam108B counter)
O=C(COC(=O)CSc1ccc([N+](=O)[O-])cc1)NCCCc1ccccc1	none
CC1CCCC(C)N1C(=O)COC(=O)CCC1CCCC1 (centres undefined)	LYPLA2 counter 36 | LYPLA2 conf inactive
COc1cccc(-c2csc(N3CCN(CC(=O)Nc4ccc5c(c4)OCO5)CC3)n2)c1	none
CCN(C(=O)c1cccc(S(=O)(=O)N(C)C)c1)C12CC3CC(CC(C3)C1)C2	none
CCCCCCOC(=O)CCc1c(C)nc(N)[nH]c1=O	none
CC(C)/C=C/CN1CCC(Oc2ccc(C(=O)N3CCCC3)cc2)CC1	LYPLA2 counter 60 | LYPLA2 conf inactive
CC(C)(C)[C@@H]1COC(=O)[C@H](Cc2ccc(F)cc2)C/C=C\C[C@@H](CC(=O)NCCO)C(=O)N1	none (no result: GSTO1 inh, Fam108B counter, LYPLA2 counter, LYPLA1 counter, PME-1 primary)
Cc1nn(-c2ccccc2)c(C)c1C(=O)OCc1ccc(C#N)cc1	none
CC(C)[C@H](NC(=O)OC(C)(C)C)c1nnc(SCC(=O)Nc2ccc(Br)cc2)o1	LYPLA2 counter 48 | LYPLA2 conf 54
O=C(OCC(=O)N1CCN(C(=O)COC(=O)c2ccc(O)cc2O)CC1)c1ccc(O)cc1O	LYPLA2 counter 27.9 | LYPLA2 conf 26.8
CC(=O)NCCc1ccc(C(=O)COC(=O)C2CCCCC2)cc1	none (no result: GSTO1 inh, Fam108B counter, LYPLA2 counter, LYPLA1 counter, PME-1 primary)
CCS(=O)c1ccccc1C(=O)OCC(=O)N1CCC(c2ccccc2)=N1 (centres undefined)	none (no result: GSTO1 inh, Fam108B counter, LYPLA2 counter, LYPLA1 counter, PME-1 primary)
CC(C)CCn1c(=O)c2sccc2n2c(CCCC(=O)N3CCC(N4CCCCC4)CC3)nnc12	LYPLA2 counter 28 | LYPLA2 conf inactive
COc1cccc(OCC(O)CN2CCN(CCN3C(=O)c4cccc5cccc(c45)C3=O)CC2)c1 (centres undefined)	LYPLA2 counter 32 | LYPLA2 conf 34
Cc1cccc(Oc2cc(NC(=O)Cn3cnc([N+](=O)[O-])n3)cc([N+](=O)[O-])c2)c1	LYPLA2 counter 42 | LYPLA2 conf inactive
O=C(/C=C/c1ccco1)N1CCN(S(=O)(=O)/C=C/c2ccccc2)CC1	none
Fc1ccc(C2=Nn3c(Cc4ccccc4F)nnc3SC2)cc1	LYPLA2 counter 28 | LYPLA2 conf inactive
CCCCOC(=O)CSC1=C(C#N)C(c2ccccc2OCC)C(C#N)C(=O)N1 (centres undefined)	none
O=C(OCC(=O)N1CCc2ccccc21)c1ccccc1[N+](=O)[O-]	LYPLA2 counter 49 (no result: GSTO1 inh, Fam108B counter) | LYPLA2 conf 56
C[C@H](NC(=O)OC(C)(C)C)c1nnc(SCC(=O)Nc2cccc(Cl)c2)o1	none
Cc1cccc(Sc2ccc([N+](=O)[O-])cn2)c1	LYPLA2 counter 29 | LYPLA2 conf 28
COc1cccc(CN(C)C(=O)c2ccc(Oc3ccccc3)cc2)c1OC	LYPLA2 counter 30 | LYPLA2 conf inactive
O=C(C1CCN(c2nnc(-n3cccc3)s2)CC1)N1CCN(Cc2ccc3c(c2)OCO3)CC1	LYPLA2 counter 34 | LYPLA2 conf 46
O=C(N/N=C\c1ccc([N+](=O)[O-])o1)C1COc2ccccc2O1 (centres undefined)	none
Cc1nc(C(=O)NC2CCOCC2)sc1C1(C)CC(c2cccc([N+](=O)[O-])c2)=NO1 (centres undefined)	LYPLA2 counter 34.4 | LYPLA2 conf 44.5
CCOC(=O)N1CCN(CC(=O)Nc2sccc2C#N)CC1	LYPLA2 counter 45 | LYPLA2 conf 39
COc1cccc(/C=N/NC(=O)CNC(=O)c2cccnc2)c1O	none
Cc1cc(NC(=O)COC(=O)c2c(C)noc2C)ccc1Br	LYPLA2 counter 49 | LYPLA2 conf 53
O=S(=O)(c1ccc(-c2csc(Nc3ccc(Br)cc3)n2)cc1)N1CCCC1	LYPLA2 counter 53, PME-1 primary 38 | LYPLA2 conf inactive
CCOc1ccc(C(=O)NCC(=O)OCCCC(=O)c2ccc(F)cc2)cc1OCC	none (no result: GSTO1 inh, Fam108B counter)
N#Cc1ccc(OCC(=O)Nc2ccc(N3CCCC3)cc2)cc1	none (no result: GSTO1 inh, Fam108B counter)
